Laboratory results taken from PubChem BioAssay.
The source made the active and inactive calls.

Key:
[1] = E. coli DRC41 culture turbidity changes, primary screen, E. coli filamentation inducer project, strain DRC41, OD650, 48 h (AID 1152);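 further: E. coli MC1000 strain DRC41 lacking acrAB efflux pump and sulA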; settings: E. coli DRC41 (acrAB sulA), higher = more signal, called active from +8 up or from −8 down
[2] = small-molecule binders of probe aLefty1, primary screen, biochemical, small-molecule microarray, 635/667 nm fluorescence (AID 1153); settings: higher = more signal;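 further: score merges spot fluorescence with signal-to-noise ratio from the scanned slide images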
[3] = PSAC antagonists in infected red cells, primary screen, cell-based, P. falciparum Indochina, OD700, 1 h (AID 1154); settings: P. falciparum Indochina infected RBC osmotic lysis, higher = more signal, called active from +8 up or from −8 down
[4] = PSAC antagonists in infected red cells, primary screen, cell-based, P. falciparum Indochina, OD700, 2 h (AID 1155);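 further: lysis reports solute entry through the parasite surface anion channel PSAC; channel blockers reduce lysis of infected cells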; settings: P. falciparum Indochina infected erythrocytes, osmotic lysis OD700; higher = more signal, called active from +8 up or from −8 down
[5] = osmotic lysis modulators in infected erythrocytes, primary screen, PSAC antagonist project, cell-based, P. falciparum Indochina, OD700, 3 h (AID 1156); settings: higher = more signal, called active from +8 up or from −8 down
[6] = PSAC antagonists in infected red cells, primary screen, cell-based, P. falciparum Indochina, OD700, 18 h (AID 1157); settings: P. falciparum Indochina infected erythrocytes, osmotic lysis OD700, 18 h; higher = more signal, called active from +8 up or from −8 down
[7] = modulators of S6 phosphorylation in cells, primary screen, cell-based, A549, cytoblot, luminescence, serum-stimulated (AID 1158); settings: A549 phospho-S6 cytoblot, 5 h, higher = more signal;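 further: serum-stimulated A549 lung adenocarcinoma cells; signal is phosphorylated S6 detected by cytoblot immunostaining with HRP secondary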
[8] = target: NADPH oxidase 2 (Homo sapiens) (UniProt P04839); test: NOX2-dependent H2O2 signal modulators, primary screen, NOX inhibitor project, cell-based, HEK293-NOX2, PMA-stimulated, Amplex Red fluorescence (AID 1159); settings: 45 min, higher = more signal, called active from +8 up or from −8 down; further: test concentration not given here
[9] = target: NADPH oxidase 4 (Homo sapiens) (UniProt Q9NPH5); test: NOX4-dependent H2O2 signal modulators, primary screen, NOX inhibitor project, cell-based, HEK293-NOX4, tetracycline-induced, Amplex Red fluorescence (AID 1160); settings: 45 min, higher = more signal, called active from +8 up or from −8 down
[10] = target: NADPH oxidase 5 (Homo sapiens) (UniProt Q96PH1); test: NOX5-dependent H2O2 signal modulators, primary screen, NOX inhibitor project, cell-based, HEK293-NOX5, Amplex Red fluorescence (AID 1161); settings: HEK293-NOX5, ionomycin, 45 min, higher = more signal
Sequence of NADPH oxidase 5 (Homo sapiens) (Q96PH1 whole entry, looked up): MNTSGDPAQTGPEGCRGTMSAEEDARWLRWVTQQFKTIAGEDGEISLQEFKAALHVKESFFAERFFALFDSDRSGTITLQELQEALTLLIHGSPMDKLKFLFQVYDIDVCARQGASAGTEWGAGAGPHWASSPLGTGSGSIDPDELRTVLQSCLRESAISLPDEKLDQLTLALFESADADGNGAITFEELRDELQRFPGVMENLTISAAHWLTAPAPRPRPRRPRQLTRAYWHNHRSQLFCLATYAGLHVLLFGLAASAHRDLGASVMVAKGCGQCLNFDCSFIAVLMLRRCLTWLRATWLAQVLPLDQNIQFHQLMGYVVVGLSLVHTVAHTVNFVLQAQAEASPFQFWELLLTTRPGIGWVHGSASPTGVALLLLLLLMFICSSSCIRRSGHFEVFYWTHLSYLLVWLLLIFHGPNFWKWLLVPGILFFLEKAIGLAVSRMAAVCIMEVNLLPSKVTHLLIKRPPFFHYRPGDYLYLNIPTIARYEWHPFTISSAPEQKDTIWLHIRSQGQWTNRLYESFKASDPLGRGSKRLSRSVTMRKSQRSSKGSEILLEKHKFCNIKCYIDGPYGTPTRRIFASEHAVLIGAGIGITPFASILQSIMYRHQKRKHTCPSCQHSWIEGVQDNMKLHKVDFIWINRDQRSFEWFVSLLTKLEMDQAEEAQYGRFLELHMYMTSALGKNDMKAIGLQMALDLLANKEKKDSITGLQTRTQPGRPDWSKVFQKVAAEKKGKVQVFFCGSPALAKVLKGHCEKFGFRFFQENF

Sequence of NADPH oxidase 4 (Homo sapiens) (Q9NPH5 whole entry, looked up): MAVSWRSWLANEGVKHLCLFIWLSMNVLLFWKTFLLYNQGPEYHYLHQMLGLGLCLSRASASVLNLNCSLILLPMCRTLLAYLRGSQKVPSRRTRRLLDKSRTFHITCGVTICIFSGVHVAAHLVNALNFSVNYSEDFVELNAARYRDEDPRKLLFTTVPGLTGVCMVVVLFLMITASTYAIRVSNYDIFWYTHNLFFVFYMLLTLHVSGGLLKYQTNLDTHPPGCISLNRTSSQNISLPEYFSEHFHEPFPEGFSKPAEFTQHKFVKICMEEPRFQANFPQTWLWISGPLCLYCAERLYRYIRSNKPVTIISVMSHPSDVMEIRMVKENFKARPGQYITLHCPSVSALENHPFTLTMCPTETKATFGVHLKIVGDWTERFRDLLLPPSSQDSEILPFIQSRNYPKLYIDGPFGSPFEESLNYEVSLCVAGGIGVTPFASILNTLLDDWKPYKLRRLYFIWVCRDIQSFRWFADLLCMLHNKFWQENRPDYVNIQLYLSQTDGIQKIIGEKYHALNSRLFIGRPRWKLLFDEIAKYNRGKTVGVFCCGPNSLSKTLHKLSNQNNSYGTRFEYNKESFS
Sequence of NADPH oxidase 2 (Homo sapiens) (P04839 whole entry, looked up): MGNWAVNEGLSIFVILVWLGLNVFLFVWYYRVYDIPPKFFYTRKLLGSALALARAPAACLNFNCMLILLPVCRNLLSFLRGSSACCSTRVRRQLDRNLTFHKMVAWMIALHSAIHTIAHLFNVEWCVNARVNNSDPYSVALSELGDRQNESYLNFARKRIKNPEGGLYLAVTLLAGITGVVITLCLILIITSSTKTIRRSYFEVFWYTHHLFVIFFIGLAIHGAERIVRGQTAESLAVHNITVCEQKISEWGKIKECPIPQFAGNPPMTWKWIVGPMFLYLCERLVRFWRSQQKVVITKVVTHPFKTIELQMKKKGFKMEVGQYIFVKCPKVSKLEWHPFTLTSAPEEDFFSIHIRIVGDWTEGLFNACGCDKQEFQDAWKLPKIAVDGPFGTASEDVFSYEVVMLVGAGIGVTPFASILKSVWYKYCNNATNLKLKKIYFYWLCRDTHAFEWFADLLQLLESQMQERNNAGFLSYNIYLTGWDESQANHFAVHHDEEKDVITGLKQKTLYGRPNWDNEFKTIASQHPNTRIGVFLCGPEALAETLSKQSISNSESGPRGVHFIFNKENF

SMILES	z-score [1]	composite z-score [2]	z-score [3]	z-score [4]	z-score [5]	z-score [6]	z-score [7]	z-score [8]	z-score [9]	z-score [10]
CCCCC(CC)C(O)C1C=CC2C(=O)N(c3ccccc3)C(=O)C2N1Nc1ccc(C#N)cc1 (stereo not given)	0.344 (inactive)	0.834	9.85 (active)	2.68 (inactive)	1.89 (inactive)	1.54 (inactive)	-0.423	0.414 (inactive)	-2.2 (inactive)	-1.91
CC(C)NC(=O)[C@@]1(C)c2ccccc2C(=O)N(Cc2ccc(OC(F)(F)F)cc2)[C@H]1c1ccc(CO)cc1	-0.362 (inactive)	0.0004	2.96 (inactive)	0.857 (inactive)	1.89 (inactive)	0.254 (inactive)	0.0795	0.415 (inactive)	-0.667 (inactive)	1.99
[N-]=[N+]=Nc1ccccc1C[C@]1(C(=O)NCCN2CCOCC2)COC(c2ccc(OCCCO)cc2)=N1	1.87 (inactive)	0.111	21.5 (active)	4.14 (inactive)	2.57 (inactive)	0.913 (inactive)	0.148	2.89 (inactive)	1.12 (inactive)	-0.481
C=C(COC)C(=O)CC[C@@H](OC(C)=O)c1cccc(OCCO)c1	0.0328 (inactive)	-0.152	4.13 (inactive)	1.11 (inactive)	0.864 (inactive)	0.529 (inactive)	-0.487	0.212 (inactive)	-1.01 (inactive)	-1.06
Cc1ccc(S[C@]2(C(=O)NCC(F)(F)F)CC(=O)N(Cc3cc(C(F)(F)F)cc(C(F)(F)F)c3)[C@@H]2c2ccc(CO)cc2I)cc1	0.168 (inactive)	-0.563	1.71 (inactive)	-0.0111 (inactive)	1.12 (inactive)	0.449 (inactive)	0.837	1.63 (inactive)	-2.46 (inactive)	-1.28
COc1cccc(C)c1NC(=O)O[C@H]1[C@H](OC(=O)Nc2ccccc2-c2ccccc2)[C@H](OC(=O)Nc2ccccc2-c2ccccc2)[C@@H](OC)O[C@@H]1CO	-0.0771 (inactive)	-0.017	1.57 (inactive)	0.557 (inactive)	-0.299 (inactive)	0.742 (inactive)	-0.319	0.224 (inactive)	-0.572 (inactive)	-0.507
CC(C)C[C@@H]1NC(=O)[C@@H]2C[C@H](C(=O)NCCCCCCN)[C@H](c3cccc(OCCO)c3)N2C1=O	0.831 (inactive)	0.393	3.69 (inactive)	0.73 (inactive)	3.36 (inactive)	0.227 (inactive)	-0.256	2.24 (inactive)	1.36 (inactive)	1.99
COC(=O)[C@@]1(Cc2ccc(OC)cc2)[C@H]2c3cc(C(=O)N4CCCC4)n(CCc4c[nH]c5ccc(O)cc45)c3C[C@H]2CN1C(=O)c1ccccc1	-0.0255 (inactive)	0.302	8.22 (active)	0.847 (inactive)	1.27 (inactive)	1.11 (inactive)	-0.029	-0.648 (inactive)	-6.51 (inactive)	-3.5
[N-]=[N+]=Nc1ccccc1[C@@H]1OC(c2ccc(OCCCO)cc2)=N[C@]1(Cc1ccccc1)C(=O)O	0.78 (inactive)	0.433	33.2 (active)	30 (active)	3.46 (inactive)	8.04 (active)	-0.465	-1.61 (inactive)	1.27 (inactive)	-0.586
COc1cc(NN2C(C(O)c3ccco3)C=CC3C(=O)N(C)C(=O)C32)cc(OC)c1OC (stereo not given)	-1.82 (inactive)	0.429	0.715 (inactive)	0.959 (inactive)	0.214 (inactive)	1.1 (inactive)	-0.808	-1.95 (inactive)	-3.55 (inactive)	-2.81
COC(=O)[C@@]1(Cc2ccccc2)[C@H]2c3cc(C(=O)N(C)C)n(Cc4ccc(C)o4)c3C[C@H]2CN1C(=O)c1ccccc1	-1.91 (inactive)	1.25	2.55 (inactive)	-0.381 (inactive)	0.541 (inactive)	-1.54 (inactive)	1.97	-3.27 (inactive)	-2.44 (inactive)	-4.77
CN(C)c1ccc(C(O)C2C=CC3C(=O)NC(=O)C3N2Nc2ccccn2)cc1 (stereo not given)	-1.5 (inactive)	0.201	0.85 (inactive)	0.123 (inactive)	-0.693 (inactive)	0.408 (inactive)	-0.888	-2.21 (inactive)	-4.43 (inactive)	-4.16
Cc1ccc(S[C@]2(C(=O)NCCN3CCOCC3)CC(=O)N(Cc3ccccc3Cl)[C@@H]2c2ccc(CO)cc2I)cc1	0.377 (inactive)	1.55	5.93 (inactive)	0.989 (inactive)	0.676 (inactive)	0.4 (inactive)	-0.389	1.78 (inactive)	-1.12 (inactive)	1.15
CCOC(=O)C[C@H]1[C@H](OC(=O)c2ccccc2-c2ccccc2)[C@@H](NC(=O)c2ccc3ccccc3c2)c2cc(OCCCO)ccc2N1C(=O)c1ccccc1	0.142 (inactive)	-0.152	1.05 (inactive)	0.844 (inactive)	0.652 (inactive)	0.23 (inactive)	-0.0193	0.595 (inactive)	0.89 (inactive)	1.53
CCCC=C(CCC)[C@@H](NS(=O)(=O)CC12CCC(CC1=O)C2(C)C)c1ccc(C(=O)OC)cc1 (stereo not given in full)	-0.645 (inactive)	0.0345	-0.777 (inactive)	-0.825 (inactive)	-0.399 (inactive)	-1.81 (inactive)	0.922	0.219 (inactive)	0.669 (inactive)	2.48
C=CCNC(=O)[C@@H]1[C@H]2C(=O)O[C@H](c3ccccc3)[C@H](c3ccccc3)N2[C@H](c2ccccc2OCCO)[C@@]12C(=O)Nc1ccc(C#CCCO)cc12	-2.32 (inactive)	-0.674	5.68 (inactive)	1.15 (inactive)	0.206 (inactive)	0.778 (inactive)	0.0309	0.734 (inactive)	0.627 (inactive)	0.849
CCCCCCCCCCC(O)C1C=CC2C(=O)N(c3ccccc3)C(=O)C2N1Nc1ccc(C#N)cc1 (stereo not given)	-1.08 (inactive)	0.571	6.7 (inactive)	2.33 (inactive)	0.0103 (inactive)	2.3 (inactive)	-0.817	-1.32 (inactive)	0.0477 (inactive)	-0.266
COC(=O)c1c(CC[C@@H](CO)NC(=O)N[C@@H](C)Cn2cc(-c3ccccn3)nn2)oc(C(C)=O)c1C(=O)OC	-0.476 (inactive)	-0.106	1.71 (inactive)	-1.15 (inactive)	0.613 (inactive)	-1.08 (inactive)	0.42	-3.95 (inactive)	-2.23 (inactive)	-3.06
O=C1O[C@@H](c2ccccc2)[C@@H](c2ccccc2)N2[C@@H](c3ccc(O)cc3)[C@]3(C(=O)Nc4ccc(C#CCCO)cc43)[C@@H](C(=O)N3CCN(c4ncccn4)CC3)[C@H]12	1.81 (inactive)	0.348	1.97 (inactive)	1.01 (inactive)	-0.834 (inactive)	0.516 (inactive)	-0.138	0.941 (inactive)	-0.341 (inactive)	0.594
O=C1[C@H]2C=C(I)[C@H](C[C@@H]2OCCOCCO)[C@@]12CO2	-0.878 (inactive)	-0.371	-0.0899 (inactive)	-0.122 (inactive)	-0.321 (inactive)	-0.235 (inactive)	0.0332	0.578 (inactive)	0.373 (inactive)	-0.151
CS(=O)(=O)CCOC(=O)C1=CC(CCCO)=CC(c2ccc(CN3CCCC3)cc2)N(Cc2sc3ccccc3c2Cl)C=C1C(=O)OCCS(C)(=O)=O (stereo not given)	-0.794 (inactive)	0.85	3.35 (inactive)	0.586 (inactive)	0.51 (inactive)	0.428 (inactive)	-0.261	0.44 (inactive)	-0.567 (inactive)	-0.719
